One may read the AC50 as the midpoint of the concentration-response curve, whichever way the signal moves.

We go through 21 compounds from PubChem BioAssay (EPA / NIEHS).

Records with an inconclusive call do not appear. Activity calls are given as the source filed them. Rule for the calls, unless noted: active = hit-call score of the fitted dose curve at least 0.9, where 1 is the maximum; inconclusive = response in the unintended direction; inactive = score below 0.9.

A short description of test [1]: CEETOX_H295R_MTT_cell_viability: Viability Assessment in the CeeTox HT-H295R MTT Assay (AID 2283718; active = hit-call score of the fitted dose curve at least 0.9, where 1 is the maximum; inactive = score below 0.9;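 for AC50: curve fitted both ways so AC50 may mark viability loss or gain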). An outline of the steps:
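H295R cells prestimulated 48 h with 10 uM forskolin, then exposed 48 h to test chemical (0.1% DMSO final). Viability by MTT (0.5 mg/ml, 4 h, 37 C), absorbance 570/650 nm; percent change versus DMSO, bidirectional fit.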

Test [2] can be described thus: Tanguay_ZF_120hpf_ActivityScore_legacy: (Legacy) Oregon State University Tanguay Lab 120 Hour Post-fertilization zebrafish Assay Score for Activity (AID 2283742).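 For AC50: static exposure from 6 hpf until 120 hpf at 28 °C.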 An outline of the steps: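 Tropical 5D wild-type zebrafish embryos, dechorionated with pronase at 4 hpf, were exposed singly from 6 hpf to 120 hpf statically at 28C in 0.64% DMSO. Malformations and mortality were scored as binary by brightfield, with the activity score combining 18 morphology components.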

Read-out in test [3]: alkyl and aryl transferase (GSTA2), GSTA2 (gene 2939)
In words: CLD_GSTA2_48hr: CellzDirect (CLD) Gene Expression Assay for alkyl and aryl transferase (GSTA2) at 48 hours (AID 2283708).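 Note: active means mRNA induction above DMSO vehicle baseline.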 The method in brief: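 Primary human hepatocytes dosed daily for two days (0.2% DMSO vehicle), harvested at 48 h. GSTA2 mRNA induction measured by quantitative nuclease protection assay with chemiluminescent imaging, fitted for gain of signal relative to DMSO.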

Test [4] in a line: STM_H9_OrnithineISnorm_perc: Stemina devTOX quickPredict H9 human embryonic stem cell (hESC)-based Assay for Ornithine (ORN) Metabolite Biomarker, Normalized (AID 2283712; active = hit-call score of the fitted dose curve at least 0.9, where 1 is the maximum; inactive = score below 0.9;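 note: ornithine released into spent medium during last day measured by mass spectrometry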). The method in brief:
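H9 human embryonic stem cells kept pluripotent receive test chemical over 72 h, refreshed daily by media exchange. Media from the closing 24 h is deproteinized and analysed by UPLC-HRMS on an amide column; ornithine signal is scaled to labelled standard and vehicle.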

A short description of test [5]: STM_H9_CystineISnorm_perc: Stemina devTOX quickPredict H9 human embryonic stem cell (hESC)-based Assay for Cystine (CYSS) Metabolite Biomarker, Normalized (AID 2283713; active = hit-call score of the fitted dose curve at least 0.9, where 1 is the maximum; inactive = score below 0.9). An outline of the steps:
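H9 hESC, pluripotent; compound 72h, re-dosed q24h with medium change. Last-24h medium → 40% acetonitrile deproteinization → UPLC-HRMS. CYSS area / C13-CYSS standard, then % of 0.1% DMSO median.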

Test [6] is described as follows: STM_H9_OrnCyssISnorm_ratio: Stemina devTOX quickPredict H9 human embryonic stem cell (hESC)-based Assay for Ornithine (ORN):Cystine (CYSS) Ratio (AID 2283714). The method in brief: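 Undifferentiated H9 hESCs were exposed to compound for 72h with media and chemical replaced every 24h. Final 24-h conditioned media were deproteinized and analysed by UPLC-HRMS. ORN and CYSS peak areas were normalized to C13 internal standards and the ratio taken versus 0.1% DMSO.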

Read-out in test [7]: glucuronosyltransferase (UGT1A1), UGT1A1 (gene 54658)
The experiment in a line: CLD_UGT1A1_48hr: CellzDirect (CLD) Gene Expression Assay for glucuronosyltransferase (UGT1A1) at 48 hours (AID 2283709).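 Note: actives increase expression relative to DMSO so potency refers to induction.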 The method in brief: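 Human primary hepatocytes dosed daily for two days (0.2% DMSO vehicle), harvested at 48 h. UGT1A1 mRNA induction measured by quantitative nuclease protection assay with chemiluminescence; gain of signal versus DMSO; cytotoxicity flagged from morphology.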

Read-out in test [8]: HMG-CoA synthase (HMGCS2), HMGCS2 (gene 3158)
In words: CLD_HMGCS2_48hr: CellzDirect (CLD) Gene Expression Assay for HMG-CoA synthase (HMGCS2) at 48 hours (AID 2283711). An outline of the steps: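 Primary human hepatocytes from two donors dosed daily for two days, 0.2% DMSO vehicle. HMGCS2 mRNA measured 48 h after dosing by quantitative nuclease protection assay with chemiluminescent read-out; induction fitted relative to DMSO, cytotoxicity flagged by microscopy.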

Test [9] concerns the target Luciferin 4-monooxygenase (Photinus pyralis) (UniProt P08659). In words: CCTE_Simmons_QuantiLum_inhib_2: CCTE's Firefly Luciferase Inhibition Assay, Simmons Lab (AID 2283767). An outline of the steps:
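Luminescence loss relative to DMSO vehicle defines inhibition; detection reagent containing 150 uM D-luciferin and 147 uM dATP (final, pH 7.8) is injected immediately before each read. Enzyme is preincubated with an 8-point titration (5 nM–87.5 uM final) for 30 min at 37C.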

Read-out in test [10]: sulfotransferase (SULT2A), SULT2A1 (gene 6822)
The experiment in a line: CLD_SULT2A_48hr: CellzDirect (CLD) Gene Expression Assay for sulfotransferase (SULT2A) at 48 hours (AID 2283710).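 Note: hits raise SULT2A1 transcript above the 0.2% DMSO vehicle baseline.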 An outline of the steps: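 Primary human hepatocytes (two donor preparations) dosed daily for two days with chemicals at multiple concentrations, vehicle 0.2% DMSO; SULT2A1 mRNA induction at 48 h by quantitative nuclease protection assay, chemiluminescent read-out, fitted for gain of signal versus DMSO.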

Test [11] deals with chicken Androgen Receptor (AR), gene 422165. The experiment in a line: ATG_chAR_XSP1: Attagene TRANS-FACTORIAL Multi-Species (XSP1) HepG2 Assay for chicken Androgen Receptor (AR) (AID 2283768). The method in brief:
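HepG2 cells transiently transfected with multiplexed GAL4-UAS reporter units expressing chimeric chicken AR-Gal4; 3 nM 6-alpha-fluorotestosterone for partial AR stimulation; 24 h after dosing, reporter mRNA by RT-PCR and capillary electrophoresis, gain-of-signal versus DMSO.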

Luciferin 4-monooxygenase (Photinus pyralis), sequence (P08659 whole entry, looked up): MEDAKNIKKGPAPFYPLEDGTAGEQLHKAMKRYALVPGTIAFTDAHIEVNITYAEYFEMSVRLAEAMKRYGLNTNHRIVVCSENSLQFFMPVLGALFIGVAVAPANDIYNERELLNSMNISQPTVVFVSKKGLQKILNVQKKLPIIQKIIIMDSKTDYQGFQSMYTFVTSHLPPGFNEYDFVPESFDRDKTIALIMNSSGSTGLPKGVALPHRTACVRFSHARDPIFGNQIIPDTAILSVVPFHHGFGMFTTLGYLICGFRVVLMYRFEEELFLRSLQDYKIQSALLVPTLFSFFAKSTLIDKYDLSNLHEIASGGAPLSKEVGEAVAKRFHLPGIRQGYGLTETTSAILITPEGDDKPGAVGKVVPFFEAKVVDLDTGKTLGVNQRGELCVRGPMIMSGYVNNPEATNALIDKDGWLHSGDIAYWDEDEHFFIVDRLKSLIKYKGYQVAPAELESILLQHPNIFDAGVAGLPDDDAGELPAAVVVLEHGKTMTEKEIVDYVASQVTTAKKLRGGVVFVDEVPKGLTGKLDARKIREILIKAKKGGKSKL

As for `CC(C)Oc1cccc(NC(=O)c2ccccc2C(F)(F)F)c1`, the AC50 was 71.1 µM (active) in test [1] and 34.2 µM (active) in test [2].
On to `Cc1ccc(N=CN(C)C=Nc2ccc(C)cc2C)c(C)c1`, for which the call in [3] and in [2] was inactive.
Regarding `O=C(Nc1ccccc1-c1ccc(Cl)cc1)c1cccnc1Cl`, the call in [3], in test [5], in [1] and in [2] was inactive. Also, the AC50 is 50 µM (active) in test [4] and 72.1 µM (active) in test [6].
As to `CC(C)N1C(=O)N(c2ccccc2)CSC1=NC(C)(C)C`, the result in [3], in test [7] and in test [2] was inactive.
On to `CN=C=S`, for which the compound was called inactive in test [3] and in [2].
Turning to `CN/C(=N\[N+](=O)[O-])NCc1cnc(Cl)s1`, the call in [1] and in test [2] was inactive.
As for `Cc1cc(C)nc(Nc2ccccc2)n1`, the compound was classed as inactive in test [8], in [4] and in [2]. In test [5], the AC50 is 7.74 µM (active).
With `CCOc1nc(C(Cl)(Cl)Cl)ns1`, the compound was classed as inactive in test [8], in [5], in test [1], in [2] and in test [9]. For the same compound, the AC50 is 0.11 µM (active) in [4] and 9.92 µM (active) in test [6].
As for `C=CCOC(=O)C(C)(C)OC(=O)c1cc(-n2c(=O)cc(C(F)(F)F)n(C)c2=O)ccc1Cl`, the result in [3] and in test [2] was inactive.
Take `Cc1cnc(C2=NC(C)(C(C)C)C(=O)N2)c(C(=O)O)c1` (stereo not given): the compound was classed as inactive in [10], in test [2] and in test [9].
Regarding `CC1(C)CON(Cc2ccccc2Cl)C1=O`, the compound was called inactive in test [7], in test [4], in test [1] and in test [2]. Further, the figures for the AC50 in test [5] and in test [6] were 72.5 µM (active) and 68.8 µM (active), respectively.
Consider `CCCCC(C#N)(Cn1cncn1)c1ccc(Cl)cc1` (stereo not given), for which the compound was called inactive in test [3], in test [5], in test [1] and in [2]. In addition, the AC50 in test [4] was 76 µM (active); in [6], 77.9 µM (active).
For `COC(=O)c1c(C(F)F)nc(C(F)(F)F)c(C2=NCCS2)c1CC(C)C`, the AC50 in test [3] is 20 µM (active); in [1], 38.8 µM (active). Besides, the compound was classed as inactive in test [2].
Take `CCN(CC)c1nc(C)cc(OP(=S)(OC)OC)n1`: the result in test [7], in test [1], in test [2] and in test [9] was inactive.
As for `CC(C)(C)C(=O)C(Oc1ccc(Cl)cc1)n1cncn1` (stereo not given), the result in test [3], in [4] and in test [1] was inactive. Also, the AC50 in [5] is 34.3 µM (active); in test [6] it was 71.8 µM (active); in [2], 33.6 µM (active).
Turning to `N#Cc1c[nH]cc1-c1cccc2c1OC(F)(F)O2`, the AC50 was 38.3 µM (active) in test [4], 29.4 µM (active) in test [5], 32.8 µM (active) in test [6] and 26.9 µM (active) in test [2].
`CC1(C)C(C(=O)OC(C#N)c2cccc(Oc3ccccc3)c2)C1(C)C` (stereo not given): the compound was called inactive in test [3], in test [8] and in test [2].
As for `CNC(=O)Oc1cccc2ccccc12`, the outcome in test [3], in test [4], in test [1] and in test [2] was inactive. Also, the concentration at half-maximal activity (AC50) was 2.87 µM (active) in test [5] and 2.71 µM (active) in test [6].
Consider `CCOC(=O)C(C)OC(=O)c1cc(Oc2ccc(C(F)(F)F)cc2Cl)ccc1[N+](=O)[O-]` (stereo not given), for which the AC50 in [8] was 0.241 µM (active). For the same compound, the compound was classed as inactive in test [1] and in test [2].
As for `Cn1c(-c2ccccc2)cc(-c2ccccc2)[n+]1C`, the AC50 in [3] is 2.83 µM (active); in test [4], 25.3 µM (active); in test [5], 10.9 µM (active); in [6], 20 µM (active). Also, the compound was called inactive in test [2].
On to `CC1(C)C(C=C(Cl)Cl)C1C(=O)OC(C#N)c1cccc(Oc2ccccc2)c1` (stereo not given), for which the result in test [4], in [5], in test [6], in test [1] and in [11] was inactive. In [2], the half-maximal activity concentration (AC50) is 1.14 µM (active).
